# Bioassay records from PubChem.
# Luciferase inh: Photinus pyralis luciferase inhibition. P08659. purified P. pyralis luciferase, luminescence, biochemical. Potency, µM (highest dose often 115 µM), usual class: inhibitors. 76,000 compounds, 2.5% hits; note: nearly all actives have a fitted effect of over 65% in size
#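 Luminescence read by CCD imaging after purified firefly luciferase (10nM final) was added to substrate buffer holding 10uM D-luciferin and 10uM ATP, pH 7.5, pre-dosed with compound.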
# 3T3 cytotox: kills NIH 3T3 cells. NIH 3T3 viability, CellTiter-Glo ATP luminescence, 48-72 h. Potency, µM (top dose mostly 96.7 µM), for inactives: at the highest dose activity change, negative = cytotoxicity, hits mostly inhibitors. 94,000 compounds, 4.3% hits. AID 1345082; note: nearly all actives have a fitted effect of over 55% in size
#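 NIH 3T3 cells at 400 cells/well received 23 nL of compound by pintool and were incubated 48 or 72 h at 37 °C. Viability was read as ATP-coupled CellTiter-Glo luminescence.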
# HEK293 tox: cytotoxic compounds in HEK 293 cells; HEK 293 viability, ATP luminescence (CellTiter-Glo), 48-72 h; Potency, µM (series often up to 115 µM), without a hit: at the highest dose activity change, negative = cytotoxicity, most hits filed as inhibitors; 94,000 compounds, 6.6% hits; AID 1345083; note: nearly all actives have a fitted effect of over 60% in size
#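 Cells seeded first (HEK 293, 250 cells/well), then compound added by pintool. Incubation ran 48 or 72 hr at 37 degree Celsius. CellTiter-Glo was added and luminescence imaged after 10 min at room temperature.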
# NPR1 antag: blocks ANP-stimulated signaling of human Npr1 receptor | P16066 | HEK293 hNpr1 GloSensor cGMP, ANP-stimulated luminescence | Potency, µM (titrated, usually from 46.3 µM), for the others: at the top dose activity change, negative = inhibition, actives largely listed as inhibitors | 76,000 compounds, 1.6% hits | AID 1347048; calls by dose curve; note: nearly all actives have a fitted effect of over 60% in size
#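 Compound pre-incubated 30 min at room temperature on GloSensor-loaded HEK293 cells stably carrying hNpr1 and the pGS-40F cGMP biosensor. Stimulation uses hNppA at 0.1 nM final; luminescence is taken at baseline and 20 min post-agonist.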
# * hit, by the source's call; i = inactive; ? = inconclusive; . = no result given; ! = a repeat was not active; [ ] = remark or other dose. This is a sample that favours compounds with a hit; in the whole collection about 11% have one here. Unless noted, calls come from the whole dose curve; as a rule, active = well fitted curve in the direction sought with a large enough effect; inconclusive = small, poorly fitted or top-dose-only effect, or another doubt; inactive = no such curve, though single readings can be large; an effect the other way counts as inactive or inconclusive. % is set by controls: 0 for no effect and ±100 for the full control effect; potency is the fitted concentration of half-maximal effect.
SMILES,Luciferase inh,3T3 cytotox,HEK293 tox,NPR1 antag
COc1ccccc1Nc1ccnc(N2CCC[C@H]2C(=O)NC(C)C)n1,.,4.2%,i,.
COc1ccccc1N1CCCc2ncc(C(=O)N3CCCC[C@@H]3Cc3ccccc3)cc21,i,?,?,-16.8%
Cc1nnc2ccc(N3CCC(N[S+](=O)([O-])c4ccccc4)CC3)nn12,.,31.6µM*,44.7µM*,.
CC(C)c1ccc(CN2C[C@@H]3C(=O)N(CCc4ccccc4)C(=O)[C@@H]3C2)cc1,i,?,?,?
COCCn1c(=O)c(C(=O)N2CCN(C(=O)Cc3ccc(OC)cc3)CC2)nc2cccnc21,.,-9.1%,i,.
Cc1nn(-c2ccccc2)c2c1C(C)N(CC1CN([S+](C)(=O)[O-])C1)C2=O (centres undefined),.,-19.0%,-19.0%,.
Cc1noc(C)c1-c1nccc2c(=O)cc(N(C)c3ccccc3)oc12,i,?,i,7.5%[70.6 µM]
CC(=O)Nc1ccc(CN2CCC[C@H]2c2nc(-c3ccnc(N4CCC(C(N)=O)CC4)c3)no2)cc1,i,-1.6%,?,2.3%
Cc1noc(C)c1-c1cc2cc(C(C)C)oc2c(Nc2ccn(C)n2)n1,i,?,63.1µM*,1.0%[70.6 µM]
O=C(C1CCN(S(=O)(=O)N2CCOCC2)CC1)N1CCC(CCOc2ccc(F)cc2)C1 (centres undefined),.,?,44.7µM*,.
COc1ccc(-c2cc3c(=O)n(CCNC(=O)c4ccccn4)ccn3n2)cc1,7.94µM*,-27.1%,-26.9%,-10.9%
CCn1cc(-c2ccccc2)cc1C(=O)NC(C)c1cccnc1 (centres undefined),i,?,?,-4.2%
CN(C)c1cccc(C(=O)N2CCC(n3cc(-c4nc(-c5ccccc5)no4)nn3)C2)c1 (centres undefined),31.6µM*,?,28.2µM*,?
Cc1ccc(CNC[C@H]2O[C@H](Cc3cc(-c4ccc(F)cc4)on3)CC[C@@H]2O)cc1,i,31.6µM*,39.8µM*,-23.4%[70.6 µM]
COc1ccc(Cn2c(C3CCN(C(=O)Cc4cccc(F)c4)CC3)n[nH]c2=O)cc1,i,-3.0%,0.6%,-1.3%
CC1(c2noc(-c3ccccn3)n2)CCN(C(=O)CCc2nc3ccc(Cl)cc3[nH]2)CC1,i,?,50.1µM*,-15.8%
O=C1CC2(CCN(Cc3cccnc3)CC2)Oc2ccccc21,i,-22.8%[138 µM],?,0.0%[70.6 µM]
CN1c2cc(C(=O)Nc3ccc(OC(F)(F)F)cc3)ccc2C(=O)N2CCCC21 (centres undefined),39.8µM*,-1.3%,-24.0%,0.0%
CC(=O)N1CC2(CCCCN2C(=O)CCC(=O)O)Cc2ccccc21 (centres undefined),.,i,i,.
COc1ccc2c(c1)OC[C@@H]1CN(CCC#N)C(=O)CCN(C(=O)C3CCCC3)[C@H]21,.,?,-3.3%,.
CCC[C@H]1CN(Cc2c(C)noc2C)C[C@@H]1NC(=O)CN(C)C(N)=O,i,-11.5%,i,1.8%
CN(C)c1nc2c(c(=O)[nH]1)CCN(Cc1ccc(F)c(Br)c1)CC2,i,-1.6%,0.4%,-3.4%
C[S+](=O)([O-])c1cccc(-c2ccc3ncn(-c4ccc(F)cc4F)c(=O)c3n2)c1,i,?,?,0.1%[70.6 µM]
CN1CCC(C(=O)N2Cc3ccccc3CC3(CCCN(CC4CCOCC4)C3)C2)CC1 (centres undefined),.,-15.9%,-10.5%,.
Cc1nc2cc(C(=O)N3CCC(Cc4nncn4C(C)C)CC3)ccc2n1-c1ccc(C(C)C)cc1,i,?,?,-5.0%
SMILES,Luciferase inh,3T3 cytotox,HEK293 tox,NPR1 antag
CC(C)C[C@@H]1N[C@H](C(=O)NCCN2CCOCC2)Cc2cn(Cc3ccccn3)c3cccc1c23,i,?,?,-7.5%
COc1ncc(-c2ccc3ncn(-c4ccc(F)cc4F)c(=O)c3n2)cn1,i,?,89.1µM*,-2.1%[70.6 µM]
c1ccc(C2=NOC3(CCN(Cc4c[nH]c5ccccc45)CC3)C2)cc1,.,?,44.7µM*,.
CC(C)(CC(=O)O)CC(=O)N1CCN2C(=O)c3cc(-c4ccc(Cl)cc4)ccc3NC(=O)[C@H]2C1,i,-1.4%,0.3%,-2.9%
CC(C)c1ccccc1OCC(=O)c1ccc2c(c1)N(CC(=O)N1CCCC1)C(=O)CO2,i,-5.1%,39.8µM*,-1.9%
O=C(Nc1ccccc1)N1CCC(CCc2nc(C3CCOCC3)no2)CC1,.,?,39.8µM*,.
CN(Cc1ccc(-n2cccn2)cc1)Cc1nc(Cc2cccc(F)c2)no1,i,-19.9%,?,2.3%
